# In the supplement of paper PMC8728848:
# Only a selection was taken, and the strongest signals are over-represented in it overall.
# B1: PX14375D-bvu-513-34-513 (Bacteroides vulgatus) (protein)
# chain: TEDTFWKDETDFNLALTSCYTPLKNALNGGYYGTRGVMLRIARADEVDFRNDISDVYTVNRFTNSNTNSLTQGMFYQFYNALYRTNSIMQKLEEKKEQFSTDFQNSVKGECLFIRGFYLFQLAKEFKDAPLRLTASQSPSTFPLAKSSQADIWAQAKEDLKTAASLLPITNKIGKPTQGAAYAALGKIYVYEENWQEAINVLEPLTQNPYTYKLVEDFNWNFDDTHENNAESIFELLIEDVGGTDLWGDGENINSTQSNTRPKEYAAAEVGGWYEANPTQQIMDIFWKEKDKDGNFDYRARCSVAWDYEGCTYYQRPFREVFAQDKWKTYWILKYQNWKTQKDEPAPPKSFINERAIRYADVLLMLAEAYMNKGALDTSIGYINQIRRRANLNDYSGPITKEGVFEDLVHQRAIEFFVEGERFYDLRRWGLLEQTLKTCDDTRYKNYQTGKSDNINKFNYFPIPAKELDTNPLCTPSEGW
# Key:
# Test in all cases: glycan array binding signal (z-score within array); higher = stronger binding
# Settings in all cases: glycan notation: IUPAC condensed, linker removed
# [1] = biological target: Fuc(a1-2)Gal
# Outline: (§1)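 Glycan array data were curated from 3228 arrays in the Consortium for Functional Glycomics database and kept only where the protein sequence was available. Glycan names were converted to IUPAC-condensed notation, and columns mapping to the same glycan were averaged. The binding signal is a within-array Z-score, averaged across arrays of the same protein sequence at different concentrations or buffers and across linkers. Negative Z-scores can be read as non-binding.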
# [2] = biological target: Fuc(a1-2)Gal(b1-3)GlcNAc
# Outline: as §1
# [3] = biological target: Fuc(a1-2)Gal(b1-3)GlcNAc(b1-2)Man(a1-3)[Fuc(a1-2)Gal(b1-3)GlcNAc(b1-2)Man(a1-6)]Man(b1-4)GlcNAc(b1-4)GlcNAc
# Outline: as §1
# [4] = biological target: Fuc(a1-2)Gal(b1-3)GlcNAc(b1-2)Man(a1-3)[Fuc(a1-2)Gal(b1-3)GlcNAc(b1-2)Man(a1-6)]Man(b1-4)GlcNAc(b1-4)[Fuc(a1-6)]GlcNAc
# Outline: as §1
# [5] = biological target: Fuc(a1-2)Gal(b1-3)GlcNAc(b1-3)GalNAc
# Outline: as §1
# [6] = biological target: Fuc(a1-2)Gal(b1-3)[Fuc(a1-4)]GlcNAc(b1-2)Man(a1-3)[Fuc(a1-2)Gal(b1-3)[Fuc(a1-4)]GlcNAc(b1-2)Man(a1-6)]Man(b1-4)GlcNAc(b1-4)[Fuc(a1-6)]GlcNAc(b1-4)[Fuc(a1-6)]GlcNAc
# Outline: as §1
# [7] = biological target: Fuc(a1-2)Gal(b1-4)GlcNAc
# Outline: as §1
# [8] = biological target: Fuc(a1-2)Gal(b1-4)[Fuc(a1-3)]GlcNAc(b1-2)Man(a1-3)[Fuc(a1-2)Gal(b1-4)[Fuc(a1-3)]GlcNAc(b1-2)Man(a1-6)]Man(b1-4)GlcNAc(b1-4)[Fuc(a1-6)]GlcNAc
# Outline: as §1
# [9] = biological target: Fuc(a1-2)Gal6S(b1-4)Glc
# Outline: as §1
# [10] = biological target: Fuc(a1-2)[Gal(a1-3)]Gal(b1-3)GlcNAc(b1-3)GalNAc
# Outline: as §1
# [11] = biological target: Fuc(a1-2)[Gal(a1-4)]Gal(b1-4)GlcNAc
# Outline: as §1
# [12] = biological target: Fuc(a1-3)[Gal(b1-4)]GlcNAc(b1-2)Man
# Outline: as §1
# [13] = biological target: Fuc(a1-3)[Gal(b1-4)]GlcNAc(b1-2)Man(a1-3)[Fuc(a1-3)[Gal(b1-4)]GlcNAc(b1-2)Man(a1-6)]Man(b1-4)GlcNAc(b1-4)GlcNAc
# Outline: as §1
# [14] = biological target: Fuc(a1-3)[Gal(b1-4)]GlcNAc(b1-6)GalNAc
# Outline: as §1
# [15] = biological target: Gal(a1-3)Gal(b1-3)GlcNAc(b1-2)Man
# Outline: as §1
# [16] = biological target: Gal(a1-3)Gal(b1-4)GlcNAc(b1-6)GalNAc
# Outline: as §1
# [17] = biological target: Gal(a1-3)[Gal(a1-4)]Gal(b1-4)GlcNAc
# Outline: as §1
# [18] = biological target: Gal(a1-4)Gal(b1-4)GlcNAc
# Outline: as §1
# [19] = biological target: Gal(b1-2)Gal
# Outline: as §1
# [20] = biological target: Gal(b1-4)GlcNAc
# Outline: as §1
# [21] = biological target: Gal(b1-4)GlcNAc(b1-3)Gal(b1-4)Glc
# Outline: as §1
# [22] = biological target: Gal(b1-4)GlcNAc(b1-3)Gal(b1-4)GlcNAc(b1-2)Man(a1-3)[Gal(b1-4)GlcNAc(b1-3)Gal(b1-4)GlcNAc(b1-2)Man(a1-6)]Man(b1-4)GlcNAc(b1-4)GlcNAc
# Outline: as §1
# [23] = biological target: GalNAc(b1-3)Gal
# Outline: as §1
# [24] = biological target: GalNAc(b1-3)Gal(a1-4)Gal(b1-4)GlcNAc(b1-3)Gal(b1-4)Glc
# Outline: as §1
# [25] = biological target: Glc(b1-4)Glc
# Outline: as §1
# [26] = biological target: GlcA3S(b1-3)Gal(b1-4)GlcNAc(b1-3)Gal(b1-4)Glc
# Outline: as §1
# [27] = biological target: GlcNAc(b1-2)[GlcNAc(b1-4)]Man(a1-3)[GlcNAc(b1-4)][GlcNAc(b1-2)Man(a1-6)]Man(b1-4)GlcNAc(b1-4)GlcNAc
# Outline: as §1
# [28] = biological target: GlcNAc(b1-3)Gal(b1-4)Glc
# Outline: as §1
# [29] = biological target: GlcNAc(b1-3)Gal(b1-4)GlcNAc(b1-2)Man(a1-3)[GlcNAc(b1-3)Gal(b1-4)GlcNAc(b1-2)Man(a1-6)]Man(b1-4)GlcNAc(b1-4)[Fuc(a1-6)]GlcNAc
# Outline: as §1
# [30] = biological target: GlcNAc(b1-3)Gal(b1-4)GlcNAc(b1-3)Gal(b1-4)GlcNAc(b1-2)Man(a1-3)[GlcNAc(b1-3)Gal(b1-4)GlcNAc(b1-3)Gal(b1-4)GlcNAc(b1-2)Man(a1-6)]Man(b1-4)GlcNAc(b1-4)[Fuc(a1-6)]GlcNAc
# Outline: as §1
# [31] = biological target: GlcNAc(b1-3)Gal(b1-4)GlcNAc(b1-3)Gal(b1-4)GlcNAc(b1-3)Gal(b1-4)GlcNAc(b1-2)[GlcNAc(b1-3)Gal(b1-4)GlcNAc(b1-3)Gal(b1-4)GlcNAc(b1-3)Gal(b1-4)GlcNAc(b1-6)]Man(a1-6)[GlcNAc(b1-3)Gal(b1-4)GlcNAc(b1-3)Gal(b1-4)GlcNAc(b1-3)Gal(b1-4)GlcNAc(b1-2)Man(a1-3)]Man(b1-4)GlcNAc(b1-4)[Fuc(a1-6)]GlcNAc
# Outline: as §1
# [32] = biological target: Man(a1-2)Man(a1-3)Man
# Outline: as §1
# [33] = biological target: Man(a1-3)[Man(a1-6)]Man(b1-4)GlcNAc(b1-4)GlcNAc
# Outline: as §1
# [34] = biological target: Neu5Ac(a2-3)Gal(b1-3)GlcNAc(b1-3)GalNAc
# Outline: as §1
# [35] = biological target: Neu5Ac(a2-3)Gal(b1-3)[Fuc(a1-4)]GlcNAc
# Outline: as §1
# [36] = biological target: Neu5Ac(a2-3)Gal(b1-4)GlcNAc(b1-2)Man(a1-3)[Neu5Ac(a2-3)Gal(b1-4)GlcNAc(b1-2)Man(a1-6)]Man(b1-4)GlcNAc(b1-4)[Fuc(a1-6)]GlcNAc
# Outline: as §1
# [37] = biological target: Neu5Ac(a2-3)Gal(b1-4)[Fuc(a1-3)]GlcNAc(b1-3)GalNAc
# Outline: as §1
# [38] = biological target: Neu5Ac(a2-6)Gal(b1-4)GlcNAc(b1-2)Man
# Outline: as §1
# [39] = biological target: Neu5Ac(a2-6)Gal(b1-4)GlcNAc(b1-2)Man(a1-3)[GlcNAc(b1-2)Man(a1-6)]Man(b1-4)GlcNAc(b1-4)GlcNAc
# Outline: as §1
# [40] = biological target: Neu5Ac(a2-6)Gal(b1-4)GlcNAc(b1-2)Man(a1-3)[Neu5Ac(a2-6)Gal(b1-4)GlcNAc(b1-2)Man(a1-6)]Man(b1-4)GlcNAc(b1-4)GlcNAc
# Outline: as §1
# [41] = biological target: Neu5Ac(a2-6)Gal(b1-4)GlcNAc(b1-2)Man(a1-6)Man(b1-4)GlcNAc(b1-4)GlcNAc
# Outline: as §1
# [42] = biological target: Neu5Ac(a2-6)GlcNAc(b1-4)GlcNAc(b1-4)GlcNAc
# Outline: as §1
# [43] = biological target: Neu5Ac(a2-8)Neu5Gc(a2-3)Gal(b1-4)GlcNAc
# Outline: as §1
# [44] = biological target: Neu5Gc(a2-3)Gal(b1-4)Glc
# Outline: as §1
# [45] = biological target: Neu5Gc(a2-6)GalNAc
# Outline: as §1
# [46] = biological target: Neu5Gc(a2-8)Neu5Gc(a2-3)Gal(b1-4)GlcNAc(b1-3)Gal(b1-4)GlcNAc
# Outline: as §1
binder,measurement,setting,value
B1,glycan array binding signal (z-score),[1],0.373
same,glycan array binding signal (z-score),[2],-0.892
same,glycan array binding signal (z-score),[3],1.56
same,glycan array binding signal (z-score),[4],0.425
same,glycan array binding signal (z-score),[5],-0.35
same,glycan array binding signal (z-score),[6],2.03
same,glycan array binding signal (z-score),[7],0.501
same,glycan array binding signal (z-score),[8],1.81
same,glycan array binding signal (z-score),[9],-0.059
same,glycan array binding signal (z-score),[10],-0.366
same,glycan array binding signal (z-score),[11],-0.107
same,glycan array binding signal (z-score),[12],2.96
same,glycan array binding signal (z-score),[13],-0.56
same,glycan array binding signal (z-score),[14],0.851
same,glycan array binding signal (z-score),[15],-0.81
same,glycan array binding signal (z-score),[16],0.081
same,glycan array binding signal (z-score),[17],2.92
same,glycan array binding signal (z-score),[18],0.227
same,glycan array binding signal (z-score),[19],-0.667
same,glycan array binding signal (z-score),[20],0.126
same,glycan array binding signal (z-score),[21],-0.017
same,glycan array binding signal (z-score),[22],1.87
same,glycan array binding signal (z-score),[23],-0.306
same,glycan array binding signal (z-score),[24],0.403
same,glycan array binding signal (z-score),[25],0.371
same,glycan array binding signal (z-score),[26],-0.213
same,glycan array binding signal (z-score),[27],-0.188
same,glycan array binding signal (z-score),[28],-0.384
same,glycan array binding signal (z-score),[29],1.56
same,glycan array binding signal (z-score),[30],1.62
same,glycan array binding signal (z-score),[31],2.65
same,glycan array binding signal (z-score),[32],-1
same,glycan array binding signal (z-score),[33],0.478
same,glycan array binding signal (z-score),[34],-0.439
same,glycan array binding signal (z-score),[35],1.67
same,glycan array binding signal (z-score),[36],-0.211
same,glycan array binding signal (z-score),[37],1.33
same,glycan array binding signal (z-score),[38],-0.379
same,glycan array binding signal (z-score),[39],-0.096
same,glycan array binding signal (z-score),[40],-0.145
same,glycan array binding signal (z-score),[41],0.342
same,glycan array binding signal (z-score),[42],0.337
same,glycan array binding signal (z-score),[43],18.8
same,glycan array binding signal (z-score),[44],-0.166
same,glycan array binding signal (z-score),[45],-0.168
same,glycan array binding signal (z-score),[46],-0.969
